# High-throughput results from PubChem BioAssay.
# HT1080NT lethal: kills 2HG-producing HT-1080-NT fibrosarcoma cells. Potency, µM (highest dose often 46.1 µM), usual class: cytotoxic. 360,000 tested, 1.6% active. AID 686970. HT-1080-NT fibrosarcoma viability, CellTiter-Glo ATP luminescence, 48 h;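 also: NT is the 2HG producing partner of a matched IDH1 knockdown line; nearly all actives have a fitted effect of over 55% in size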
#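 Luminescent CellTiter-Glo readout after 48 hours of compound exposure at 37 degrees C defined viability of HT-1080-NT cells. Activity was normalized to DMSO wells and cell-free media wells; concentration-response curves were fitted and assigned curve classes.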
# DT40 TDP1 no CPT: qHTS for Inhibitors of human tyrosyl-DNA phosphodiesterase 1 (TDP1): qHTS in cells in absence of CPT; DT40 Tdp1-/- hTDP1 cells, no CPT, ATP luminescence, 48 h; Potency, µM (doses to about 46.2 µM), actives largely listed as inhibitors; 420,000 tested, 15% active; AID 686978, 2013; also: nearly all actives have a fitted effect of over 55% in size
#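 Cells were dispensed at 400 per well, compounds added by pin tool, plates incubated ≥48 hr at 37 °C, then CellTiter-Glo added for 30 min at room temperature before luminescence reading. Line: DT40 Tdp1-/- complemented with hTDP1; camptothecin omitted.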
# HT1080 IDH1KD tx: HT-1080 IDH1 knockdown cell toxicity (counter line) | 360,000 tested, 2% active | AID 686971 | HT-1080 IDH1 knockdown viability, ATP luminescence, 48 h | Potency, µM (doses to about 46.1 µM), usual class: cytotoxic
#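 Knockdown cells (IDH1KD HT-1080) received compounds 2 h after plating at 750 cells/well and were kept 48 h at 37 °C in 5% FBS RPMI. A CellTiter-Glo luminescence read gave % activity for curve fitting.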
# KB-V1 MDR tox: kills drug-selected multidrug resistant KB-V1 cells; KB-V1 MDR cells viability, CellTiter-Glo, 72 h; Potency, µM (series often up to 46.1 µM), usual class: cytotoxic; 400,000 tested, 3.4% active; AID 1347076; also: nearly all actives have a fitted effect of over 60% in size
#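 qHTS viability screen in drug-selected KB-V1 MDR cells: 72 h compound treatment at 37 degrees C, ATP luminescence end point.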
# DT40 TDP1 CPT: DT40-hTDP1 cell growth loss with CPT | AID 686979 | Potency, µM (highest dose often 46.2 µM), usual class: inhibitors | 420,000 tested, 12% active | chicken DT40 Tdp1-/-;hTDP1 cells + 20 nM CPT, ATP luminescence, 48 h; also: nearly all actives have a fitted effect of over 55% in size
#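 Chicken DT40 Tdp1-/- cells stably complemented with human TDP1 were seeded at 400 cells/well in medium containing 20 nM camptothecin, exposed to pin-transferred compounds, and grown at 37 °C for at least 48 hr. Viability was read as ATP luminescence.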
# KB-3-1 tox: KB-3-1 parental cell cytotoxicity; KB-3-1 viability, CellTiter-Glo ATP luminescence, 72 h; Potency, µM (doses to about 46.1 µM), usual class: cytotoxic; 400,000 tested, 1.4% active; AID 1347075; also: nearly all actives have a fitted effect of over 60% in size
#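 Parental KB-3-1 adenocarcinoma cells in phenol-red-free DMEM with 10% FBS were pin-treated with compounds at several concentrations, incubated 72 h at 37 °C, and viability read by CellTiter-Glo luminescence; concentration-effect curves were fitted after normalization.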
# Hits are given with their value; i = inactive; ? = inconclusive; nt = not tested or not shown; ! = not active in a repeat; [ ] = dose if it differs, or a comment. Shown are actives, neighbours in structure and some others; about 19% of the full set was active somewhere. Calls follow the shape of the dose curve; as a rule, active = well fitted curve in the direction sought with a large enough effect; inconclusive = small, poorly fitted or top-dose-only effect, or another doubt; inactive = no such curve, though single readings can be large; an effect the other way counts as inactive or inconclusive.
SMILES,HT1080NT lethal,DT40 TDP1 no CPT,HT1080 IDH1KD tx,KB-V1 MDR tox,DT40 TDP1 CPT,KB-3-1 tox
O=C(N/N=C\c1cc2c(cc1Cl)OCO2)c1cccs1,i,?,i,i,?,i
O=C(NCC(c1ccccc1)c1ccccc1)c1nn(-c2ccccc2Cl)nc1CO,nt,23.1µM,nt,nt,?,nt
O=C(Nc1nnc(-c2cccs2)o1)c1cccc(C(F)(F)F)c1,?,5.2µM,?,i,5.2µM,i
CCc1nc2c(OCc3cccc(Cl)c3)cccn2c1N(C)C(=O)C1CC1,i,?,?,i,16.4µM,i
CCc1ccc(S(=O)(=O)c2cn(CC(=O)Nc3ccc(C)cc3)c3ccccc3c2=O)cc1,nt,?,nt,?,i,i
COc1cc(-c2noc(-c3cc(C(C)C)[nH]n3)n2)cc(OC)c1OC,nt,20.6µM,nt,i,?,i
COc1ccccc1OCc1ccc(C(=O)N2CCN(C(=O)c3ccco3)CC2)cc1,i,i,i,5.2µM,i,i
O=C(CNC(=O)c1ccccc1)N/N=C/c1ccc([N+](=O)[O-])s1,i,?,i,?,?,?
O=C1NN=C(CSc2n[nH]c(=S)s2)CS1,?,i,i,?,i,i
C/C(=N/NC(=O)c1ccc(C)nc1)c1ccc2c(c1)CCCC2,16µM,23µM,23µM,10µM,15µM,?
CC1CCN(c2ccc(S(=O)(=O)N3CCC(C)CC3)cc2N)CC1,i,16µM,i,i,21µM,?
CC(C)CC(=O)N1c2nc(C(C)C)nn2C2(CCCCC2)[C@@H]2CCCC[C@@H]21,nt,?,nt,nt,i,nt
CC(=C/c1ccc(C(C)C)cc1)/C=N/NC(=O)Cn1nc(C)cc1C,i,29.1µM,i,i,?,i
CCC(=O)c1ccc(OCC(=O)N(Cc2nnc(-c3ccccc3Cl)o2)C2CC2)cc1,i,?,i,?,?,i
COc1cc(OC)c(NC(=O)Cn2c(=O)c(C(F)(F)F)nc3ccccc32)cc1Cl,nt,i,nt,i,i,i
COc1cccc(C2CC(=O)Nc3c2c(=O)[nH]c2ncnn32)c1OC (stereo unspecified),nt,nt,nt,i,nt,i
O=C(Cc1ccc(Cl)cc1)N/N=C/c1c(Cl)cccc1Cl,i,?,i,i,i,i
CN(C)c1ccc(/C=C/c2ccnc3ccc(F)cc23)cc1,nt,14.1µM,nt,i,12.6µM,i
Cc1cccc(N2CCN(C(=O)CCN3C(=O)C4C5C=CC(C5)C4C3=O)CC2C)c1 (stereo unspecified),i,25.9µM,i,?,i,i
COc1ccc(CCNC(=O)C2CCCN(S(=O)(=O)c3ccc4c(c3)oc(=O)n4C)C2)cc1OC (stereo unspecified),nt,?,nt,i,i,i
CCCN1CCN(S(=O)(=O)c2ccc(-n3cnnn3)cc2)CC1,i,i,i,i,i,i
CCCC(=O)Nc1cc(C(=O)O)ccc1S(=O)(=O)c1ccc(C)cc1,i,i,i,i,i,i
O=C(CC1CC2CCC1C2)N1CCN(S(=O)(=O)c2ccccc2F)CC1 (stereo unspecified),i,?,i,i,?,i
CC(=O)Nc1ccc(-c2ccnc3c2CC(C(=O)Nc2cccc(N(C)C)c2)O3)cc1 (stereo unspecified),?,2.59µM,11.6µM,i,18.4µM,i
Cc1ccc2cc(CN(Cc3ccco3)C(=O)c3cccs3)c(=O)[nH]c2c1,4.61µM,3.66µM,5.8µM,5.17µM,2.91µM,?
SMILES,HT1080NT lethal,DT40 TDP1 no CPT,HT1080 IDH1KD tx,KB-V1 MDR tox,DT40 TDP1 CPT,KB-3-1 tox
Cc1ccc(CN(C(=O)COc2ccc([N+](=O)[O-])cc2)C2CCS(=O)(=O)C2)o1 (stereo unspecified),i,i,i,i,i,i
CC(C)[C@H](NC(=O)OCc1ccccc1)C(=O)OCc1cc(=O)oc2cc(O)ccc12,i,?,i,nt,?,nt
O=C(CSc1nc2ccccc2s1)Nn1cnnc1,i,i,i,i,18µM,i
O=C(NCc1ccncc1)[C@@H]1CCCN1C(=O)[C@@H]1CCCN1C(=O)c1ccccc1Cl,i,i,i,i,?,i
CC1CCN(CC(=O)N2CCCc3c2c(=O)oc2ccc(OCc4ccccc4)cc32)CC1,?,13µM!,?,?,?,?
CC(C)(C)c1ccc(C(=O)CSc2nc3ccccc3c(=O)[nH]2)cc1,i,2.82µM,i,i,2.82µM,i
Cc1cc(C)c(C)c(S(=O)(=O)N2CCN(c3ccccn3)CC2)c1C,i,i,i,?,i,i
O=C(c1[nH]ncc1-c1ccccc1)C1CO1 (stereo unspecified),?,13µM,?,i,9.2µM,i
CCCCCc1cc(=O)oc2c(C(CCN3CCCC3)c3cc(OC)c(OC)c(OC)c3)c(OC)cc(OC)c12 (stereo unspecified),?,16.4µM,?,i,5.8µM,?
COC1OC2COC(c3ccccc3)OC2C(O)C1N (stereo unspecified),i,i,i,?,i,i
C1CCC(n2nnnc2CN2CCCC2)CC1,i,i,i,i,?,i
COc1ccc2c(c1)c(CC(=O)Nc1ccc(C(C)=O)cc1)c(C)n2C(=O)c1ccc(Cl)cc1,i,16.4µM,i,?,20.6µM,i
COc1nc(-c2cnccn2)sc1C,i,i,i,?,i,i
COc1ccc(CCNC(=O)C2CCCN(c3nc4ccccc4s3)C2)cc1OC (stereo unspecified),i,?,i,i,?,i
OC(c1ccccc1)(c1nc(/C=C/c2ccc(C(F)(F)F)cc2)cs1)C(F)(F)F (stereo unspecified),?,23.1µM,?,i,?,i
O=C(Nc1ccccc1)N1CC2(CCN(C(=O)c3cccc(F)c3)CC2)C1,nt,i,nt,nt,i,nt
O=[N+]([O-])c1cccc(S(=O)(=O)Nc2ccc(Cc3ccncc3)cc2)c1,i,?,i,16.4µM,?,i
COc1ccc(-c2nc3cnc(N(C)C)nc3n(C)c2=O)cc1,nt,i,nt,nt,i,nt
COc1ccc(CCC(=O)N2c3ccccc3N=C(c3ccc4c(c3)OCO4)C2C(=O)NCc2ccccc2)cc1 (stereo unspecified),i,?,i,?,?,i
COc1cccc(-c2cnc(C(O)c3ccc(F)cc3C)[nH]2)c1 (stereo unspecified),i,i,i,i,?,i
Cc1ccc(S(=O)(=O)NCCC(=O)Nc2ccc(C)cc2C(=O)c2ccccc2)cc1,i,21µM,i,i,?,i
Cc1csc(NC(=O)C2CC(=O)N(c3ccc4c(c3)OCCO4)C2)n1 (stereo unspecified),i[9.24 µM],i,i,i,i,i
